Test results taken from PMC7862700, “An all-to-all approach to the identification of sequence-specific readers for epigenetic DNA modifications on cytosine”.

Assays:
Experiment in all cases: DAPPL (digital affinity profiling via proximity ligation, sequencing); 10 mM Tris-HCl pH 7.5, 50 mM NaCl, 1 mM DTT, 4% glycerol, room temperature, 30 min; GST-TFs on glutathione beads, 16-mer random dsDNA library, 0.1% formaldehyde crosslink after washing; high values mean tight binding
Details in all cases: protein: recombinant; tags: N-terminal GST; dsDNA, one strand shown
[1] = biological target: T1, ERF (Homo sapiens, UniProt P50548 1-548)
T1 sequence: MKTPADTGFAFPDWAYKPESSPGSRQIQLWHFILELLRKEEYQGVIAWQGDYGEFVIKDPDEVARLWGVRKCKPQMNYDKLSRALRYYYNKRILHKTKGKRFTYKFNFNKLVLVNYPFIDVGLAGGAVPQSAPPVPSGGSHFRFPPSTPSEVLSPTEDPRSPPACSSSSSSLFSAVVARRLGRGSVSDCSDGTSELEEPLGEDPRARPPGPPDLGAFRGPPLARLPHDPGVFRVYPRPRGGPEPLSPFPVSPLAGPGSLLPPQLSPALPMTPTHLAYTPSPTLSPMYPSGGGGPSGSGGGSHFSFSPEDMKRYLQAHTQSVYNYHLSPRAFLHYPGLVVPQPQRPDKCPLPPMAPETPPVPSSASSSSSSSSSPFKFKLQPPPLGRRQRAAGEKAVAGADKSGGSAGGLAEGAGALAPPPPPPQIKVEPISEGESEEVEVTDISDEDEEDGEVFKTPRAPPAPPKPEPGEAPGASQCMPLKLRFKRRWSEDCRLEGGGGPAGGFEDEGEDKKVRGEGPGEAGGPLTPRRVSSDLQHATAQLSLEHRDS
Outline: (§1)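 Sequencing on an Illumina NextSeq500 followed washing, crosslinking with 0.1% formaldehyde, proximity ligation (BsaI/T4 ligase, 1 h, 37 °C) and PCR amplification of pools that had been incubated for 30 min at room temperature with 200 nmole of a random double-stranded 16-mer DNA library in Tris/NaCl/DTT/glycerol buffer. Each pool held DNA-barcoded human transcription factors, expressed in yeast as GST fusions and captured on glutathione beads, plus a tag-only sample. Binding signal is a hexamer's read frequency for a factor divided by its frequency in the tag-only sample.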

[2] = biological target: T2, ETV3L (Homo sapiens, UniProt Q6ZN32 1-361)
T2 sequence: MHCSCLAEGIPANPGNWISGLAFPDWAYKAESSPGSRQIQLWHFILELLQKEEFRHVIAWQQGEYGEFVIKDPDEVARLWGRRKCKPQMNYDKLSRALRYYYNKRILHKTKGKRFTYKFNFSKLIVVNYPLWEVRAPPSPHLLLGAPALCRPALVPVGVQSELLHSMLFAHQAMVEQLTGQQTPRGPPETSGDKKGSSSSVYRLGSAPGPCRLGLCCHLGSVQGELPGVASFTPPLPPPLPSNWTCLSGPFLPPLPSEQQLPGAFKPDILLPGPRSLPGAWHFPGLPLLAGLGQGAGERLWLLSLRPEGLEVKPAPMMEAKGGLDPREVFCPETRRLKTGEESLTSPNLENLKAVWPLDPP
Outline: as §1

[3] = biological target: T3, ETS2 (Homo sapiens, UniProt P15036 1-469)
T3 sequence: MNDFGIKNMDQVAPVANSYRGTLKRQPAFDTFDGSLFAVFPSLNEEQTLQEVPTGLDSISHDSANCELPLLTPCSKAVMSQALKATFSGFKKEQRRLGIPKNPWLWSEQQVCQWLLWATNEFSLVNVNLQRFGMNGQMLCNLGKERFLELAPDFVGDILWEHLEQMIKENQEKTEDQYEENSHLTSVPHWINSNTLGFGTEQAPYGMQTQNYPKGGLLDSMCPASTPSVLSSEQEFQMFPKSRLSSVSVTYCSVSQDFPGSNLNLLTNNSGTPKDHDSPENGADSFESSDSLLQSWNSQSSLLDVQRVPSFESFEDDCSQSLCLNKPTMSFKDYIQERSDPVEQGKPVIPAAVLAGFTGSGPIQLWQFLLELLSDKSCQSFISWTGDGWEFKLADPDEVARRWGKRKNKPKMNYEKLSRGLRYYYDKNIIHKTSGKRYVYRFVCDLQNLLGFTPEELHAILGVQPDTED
Outline: as §1

[4] = biological target: T4, SPDEF (Homo sapiens, UniProt O95238 1-335)
T4 sequence: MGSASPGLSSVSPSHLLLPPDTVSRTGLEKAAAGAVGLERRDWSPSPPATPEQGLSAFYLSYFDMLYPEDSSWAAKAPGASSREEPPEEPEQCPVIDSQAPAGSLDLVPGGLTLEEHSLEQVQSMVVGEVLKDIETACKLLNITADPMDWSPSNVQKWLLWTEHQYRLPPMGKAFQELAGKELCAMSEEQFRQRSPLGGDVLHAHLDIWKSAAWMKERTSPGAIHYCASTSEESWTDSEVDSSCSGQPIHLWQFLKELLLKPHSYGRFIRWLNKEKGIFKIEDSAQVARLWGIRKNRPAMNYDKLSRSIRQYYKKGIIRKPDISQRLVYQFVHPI
Outline: as §1

[5] = biological target: T5, ETV7 (Homo sapiens, UniProt Q9Y603 1-341)
T5 sequence: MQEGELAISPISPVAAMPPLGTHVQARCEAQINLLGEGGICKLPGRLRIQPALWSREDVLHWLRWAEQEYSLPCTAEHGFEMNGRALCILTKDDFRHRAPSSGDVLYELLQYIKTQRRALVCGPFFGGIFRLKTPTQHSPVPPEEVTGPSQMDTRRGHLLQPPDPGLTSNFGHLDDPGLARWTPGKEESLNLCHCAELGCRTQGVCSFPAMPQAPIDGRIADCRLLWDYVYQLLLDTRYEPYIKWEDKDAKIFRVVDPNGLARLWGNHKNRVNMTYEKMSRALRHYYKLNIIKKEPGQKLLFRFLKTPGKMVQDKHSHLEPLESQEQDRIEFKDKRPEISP
Outline: as §1

[6] = biological target: T6, ELF5 (Homo sapiens, UniProt Q9UKW6-2 1-255)
T6 sequence: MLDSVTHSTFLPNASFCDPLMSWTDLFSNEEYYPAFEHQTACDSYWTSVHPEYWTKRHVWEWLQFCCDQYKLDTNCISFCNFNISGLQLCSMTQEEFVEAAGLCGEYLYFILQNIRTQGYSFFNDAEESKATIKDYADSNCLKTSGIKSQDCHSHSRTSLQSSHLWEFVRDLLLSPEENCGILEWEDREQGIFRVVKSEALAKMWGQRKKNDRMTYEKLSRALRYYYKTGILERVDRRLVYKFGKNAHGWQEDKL
Outline: as §1

[7] = biological target: T7, ETV3 (Homo sapiens, UniProt P41162-2 1-143)
T7 sequence: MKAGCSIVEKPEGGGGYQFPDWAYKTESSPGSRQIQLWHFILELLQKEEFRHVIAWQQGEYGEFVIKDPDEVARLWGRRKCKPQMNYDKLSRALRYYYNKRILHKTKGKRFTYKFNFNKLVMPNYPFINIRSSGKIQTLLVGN
Outline: as §1

[8] = biological target: ETV6 (Homo sapiens, UniProt P41212 1-452)
Outline: as §1

ETV6, sequence (P41212 whole entry): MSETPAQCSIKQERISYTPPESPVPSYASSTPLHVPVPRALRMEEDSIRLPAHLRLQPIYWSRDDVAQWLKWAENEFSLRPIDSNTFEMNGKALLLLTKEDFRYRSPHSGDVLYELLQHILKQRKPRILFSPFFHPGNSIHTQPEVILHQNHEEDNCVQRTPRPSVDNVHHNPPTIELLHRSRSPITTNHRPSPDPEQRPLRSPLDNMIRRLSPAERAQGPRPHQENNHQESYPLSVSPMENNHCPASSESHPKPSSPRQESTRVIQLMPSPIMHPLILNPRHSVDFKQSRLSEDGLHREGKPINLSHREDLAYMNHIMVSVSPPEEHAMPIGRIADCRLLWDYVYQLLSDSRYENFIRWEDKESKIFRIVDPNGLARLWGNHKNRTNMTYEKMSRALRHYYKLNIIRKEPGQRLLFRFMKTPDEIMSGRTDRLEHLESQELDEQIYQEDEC

Row | Sequence | binding signal [1] | binding signal [2] | binding signal [3] | binding signal [4] | binding signal [5] | binding signal [6] | binding signal [7] | binding signal [8]
1 | TGTCCT | 1.5 fold enrichment (6-mer frequency, TF over GST control) | 1.58 fold enrichment (6-mer frequency, TF over GST control) | 1.47 fold enrichment (6-mer frequency, TF over GST control) | 1.79 fold enrichment (6-mer frequency, TF over GST control) | 1.4 fold enrichment (6-mer frequency, TF over GST control) | 1.7 fold enrichment (6-mer frequency, TF over GST control) | 1.47 fold enrichment (6-mer frequency, TF over GST control) | 1.25 fold enrichment (6-mer frequency, TF over GST control)
2 | TACGCC | 1.36 fold enrichment (6-mer frequency, TF over GST control) | 1.36 fold enrichment (6-mer frequency, TF over GST control) | 1.29 fold enrichment (6-mer frequency, TF over GST control) | 1.26 fold enrichment (6-mer frequency, TF over GST control) | 1.19 fold enrichment (6-mer frequency, TF over GST control) | 1.2 fold enrichment (6-mer frequency, TF over GST control) | 1.27 fold enrichment (6-mer frequency, TF over GST control) | 1.28 fold enrichment (6-mer frequency, TF over GST control)
3 | CATCAC | 1.17 fold enrichment (6-mer frequency, TF over GST control) | 1.07 fold enrichment (6-mer frequency, TF over GST control) | 1.12 fold enrichment (6-mer frequency, TF over GST control) | 1.15 fold enrichment (6-mer frequency, TF over GST control) | 1.08 fold enrichment (6-mer frequency, TF over GST control) | 1.11 fold enrichment (6-mer frequency, TF over GST control) | 1.13 fold enrichment (6-mer frequency, TF over GST control) | 1.13 fold enrichment (6-mer frequency, TF over GST control)
4 | ACTAAG | 1.04 fold enrichment (6-mer frequency, TF over GST control) | 1.12 fold enrichment (6-mer frequency, TF over GST control) | 1.11 fold enrichment (6-mer frequency, TF over GST control) | 1.16 fold enrichment (6-mer frequency, TF over GST control) | 1.14 fold enrichment (6-mer frequency, TF over GST control) | 1.12 fold enrichment (6-mer frequency, TF over GST control) | 1.09 fold enrichment (6-mer frequency, TF over GST control) | 1.2 fold enrichment (6-mer frequency, TF over GST control)
5 | GGATGC | 1.13 fold enrichment (6-mer frequency, TF over GST control) | 1.19 fold enrichment (6-mer frequency, TF over GST control) | 1.2 fold enrichment (6-mer frequency, TF over GST control) | 1.91 fold enrichment (6-mer frequency, TF over GST control) | 1.22 fold enrichment (6-mer frequency, TF over GST control) | 1.25 fold enrichment (6-mer frequency, TF over GST control) | 1.3 fold enrichment (6-mer frequency, TF over GST control) | 1.15 fold enrichment (6-mer frequency, TF over GST control)
6 | CATTAC | 1.09 fold enrichment (6-mer frequency, TF over GST control) | 1.14 fold enrichment (6-mer frequency, TF over GST control) | 1.23 fold enrichment (6-mer frequency, TF over GST control) | 1.14 fold enrichment (6-mer frequency, TF over GST control) | 1.03 fold enrichment (6-mer frequency, TF over GST control) | 1.1 fold enrichment (6-mer frequency, TF over GST control) | 1.13 fold enrichment (6-mer frequency, TF over GST control) | 1.11 fold enrichment (6-mer frequency, TF over GST control)
7 | ATAGCA | 1.24 fold enrichment (6-mer frequency, TF over GST control) | 1.19 fold enrichment (6-mer frequency, TF over GST control) | 1.22 fold enrichment (6-mer frequency, TF over GST control) | 1.12 fold enrichment (6-mer frequency, TF over GST control) | 1.06 fold enrichment (6-mer frequency, TF over GST control) | 1.16 fold enrichment (6-mer frequency, TF over GST control) | 1.19 fold enrichment (6-mer frequency, TF over GST control) | 1.18 fold enrichment (6-mer frequency, TF over GST control)
